Reference: PubChem BioAssay (Tox21)
A number with no mark means an inactive call. Activity calls are given as the source filed them. Calls come from the whole dose curve.

Assay: G protein-coupled receptor (GPCR) small molecule agonists, calcium flux assay: HEK293 wild type cell line counter screen (AID 1920065)
Conditions: HEK293 WT calcium flux, fluorescence, agonist mode; series mostly up to 57.6 µM; activation: at the top concentration
Text: U.S. Tox21 Program National Center for Advancing Translational Sciences [NCATS] Division of Preclinical Innovation [DPI] U.S. Environmental Protection Agency [EPA] National Institutes of Environmental Health Sciences [NIEHS] National Toxicology Program [NTP] U.S. Food and Drug Administration [FDA] Assay overview: The increased intracellular calcium release that occurred upon G protein-coupled receptor (GPCR) activation led to the frequent use of calcium flux assays to detect GPCR activation. For the purpose of studying and screening compounds that may activate GPCR, receptor-overexpressing models were typically generated using Hek293 wild-type (WT) cells. In order to eliminate the compounds that may have induced calcium release for non-specific activation, a counter-assay utilizing calcium flux on Hek293 WT cells was performed. The data were formulated in order to serve as a control for any calcium flux detection utilizing Hek293 cells with either GPCR overexpression or gene modification. The procurement of Hek293 WT cells from ATCC. Fluorescence intensity can be utilized to determine the activation of the compound in a calcium flux assay. As a counter control, this cell line was utilized to screen the Tox21 10K compound library.
Assay Protocol Summary: Hek293 cells were dispensed at 1500cells/4uL/well in 1536-well black wall/clear bottom plates using a multidrop dispenser. After the assay plates were incubated at a 37 C/5% CO2 incubator for 18 hours, 4 uL of Calcium Dye Solution was added to each well. The plates were incubated at 37 C for 1 hour. For agonist mode, 23 nL of compounds dissolved in DMSO, positive control (ATP) or DMSO only was transferred to the assay plate by a pin tool station. The fluorescence intensity in the plates was measured using FDSS 7000EX kinetic plate reader with a filter set of Ex/Em=480/540 for 3 min at 1 sec intervals. Each test compound was measured at 15 concentrations and in triplicates.
% is set by controls: 0 for no effect and ±100 for the full control effect.

Row | Compound | activation | Potency
1 | CC(C)(C)c1ccc(C(=O)CCCCl)cc1 | -0.767% [at 26.5 µM] | 
2 | CCCCN(CCCC)CCCCCCN(CCCC)CCCC | -1.13% | 
3 | CC(=O)Nc1ncc([N+](=O)[O-])s1 | -0.112% [at 26.5 µM] | 
4 | FC(F)(F)c1ccccc1Cl | -0.463% | 
5 | Cc1ccc2oc(=O)ccc2c1 |  | inactive
6 | CC(=O)c1cc2ccccc2s1 | 0.166% [at 26.5 µM] | 
7 | O=C(O)c1cccc(C[C@@H]2COc3ccc(OCc4nc5cc(F)ccc5s4)cc3[C@@H]2O)c1 | 1.5% | 
8 | O=[N+]([O-])c1cncn1CCN1CCOCC1 | -0.804% [at 26.5 µM] | 
9 | C1=CCC2CC=CC2C1 (stereo not given) | 0.559% | 
10 | CC12CCC(C(=O)C1=O)C2(C)C (stereo not given) | 0.0323% | 
11 | Clc1cc(Cl)c(Cl)c(Cl)c1Cl | -0.448% | 
12 | COS(=O)(=O)O | 0.0196% | 
13 | O=C(Oc1ccccc1)c1ccccc1 |  | inactive
14 | FC(F)(F)c1ccccc1 | 1.86% | 
15 | NC(=O)c1ccccc1Cl | 0.276% | 
16 | CCCOCCOCCOCCO | 0.503% | 
17 | O=C(NCN1CCOCC1)c1cnccn1 | 0.386% [at 26.5 µM] | 
18 | O=C(Nc1ccc(Cl)cc1)Nc1ccc(Cl)c(Cl)c1 |  | inactive
19 | CC[C@H](C)[C@@H](C(=O)O)n1sc2ccccc2c1=O | -0.0013% | 
20 | Cc1cccc(C)c1NC(=O)CN1CCCCCC1 | 0.735% [at 26.5 µM] | 

Row | Compound | activation | Potency
21 | CC(C)c1ccccc1O | -0.339% | 
22 | CCN(CC)CCOc1ccc(/C(=C(\Cl)c2ccccc2)c2ccccc2)cc1 |  | inactive
23 | O=C1NCCN1CCO | 0.225% | 
24 | CCN(CC)c1ccc(C=O)c(O)c1 | -1.66% | 
25 | NCCOCCN | -1.35% | 
26 | CC(C)OC=O |  | inactive
27 | O=C(O)[C@@H]1[C@H]2C[C@H]3c4[nH]c5ccccc5c4CCN3C[C@@H]2CC[C@@H]1O | 4.68% [at 26.5 µM] | 
28 | CN1CCCC1=O |  | inactive
29 | CCCN1CCCC[C@H]1C(=O)Nc1c(C)cccc1C | -0.0201% [at 26.5 µM] | 
30 | C[C@H]1C[C@H](O)c2ccsc2S1(=O)=O | 0.0096% [at 26.5 µM] | 
31 | COc1cc(N)c(Cl)cc1C(=O)NC1CCN(Cc2ccccc2)CC1 | -0.336% [at 26.5 µM] | 
32 | C1CCCNCCC1 | -0.0797% | 
33 | CCCCOCCCC | 0.46% | 
34 | Cc1oncc1C(=O)Nc1ccc(C(F)(F)F)cc1 |  | inactive
35 | COCCOCCOCCOCCOCCO | -0.135% | 
36 | N[C@@H](Cc1c[nH]c2ccccc12)C(=O)O |  | inactive
37 | C=CC(C)CCC=C(C)C (stereo not given) | -0.0642% | 
38 | C=CC(=O)OCCCCCCCC | -1.37% | 
39 | N[C@H](Cc1c[nH]c2ccccc12)C(=O)O |  | inactive
40 | COC(=O)Nc1nc2ccc(S(=O)c3ccccc3)cc2[nH]1 (stereo not given) |  | inactive
